Compound activity from PubChem BioAssay.
This is a sample that favours compounds with a hit; in the whole collection about 3% have one here.
KKLEB cytotox – CF airway cell cytotoxicity counter-screen; KKLEB CF airway cells viability, ATPlite luminescence, overnight; stronger effect = lower value; cells stimulated with P. aeruginosa culture filtrate; activity change (cytotoxicity), % at 5 µM; 360,000 compounds, 0.36% hits; AID 602141;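 active = corrected activity change at or below -50% at 5 µM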
TRPM1 prom inh – inhibitors of MITF-driven TRPM1 promoter in melanoma cells | SK-MEL-5 TRPM1 promoter luciferase, 24 h | inhibition, % at 12.5 µM | 330,000 compounds, 0.83% hits | AID 488899;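 active = mean inhibition across replicates of 60% or more, whatever share of single replicates reaches that level; inconclusive = some that reach 60%, reason not given; inactive = mean inhibition across replicates below 60%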
ABHD5 PLIN5 PPI – blocks binding of human ABHD5 to perilipin-5 | Q00G26+Q8WTS1 | Split G. princeps luciferase complementation, luminescence, 4 h | inhibition, % at 4 µM | 360,000 compounds, 0.78% hits | AID 602281;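 active = inhibition above the mean inhibition across every tested compound plus 3 SD, cut at about 22% in these data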;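 note: 0% = DMSO only wells and the 100% control is not disclosed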
Peg3 prom inh – reduces Peg3 promoter-driven luciferase expression in HeLa; AID 588405; 360,000 compounds, 1.7% hits; inhibition, % at 20 µM; HeLa PEG-Prom luciferase reporter, luminescence, overnight;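 active = inhibition of at least 50% at 20 µM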
CF NFkB block – inhibitors of cystic fibrosis induced NF-kB | inhibition, % at 5 µM | 360,000 compounds, 0.86% hits | KKLEB NF-kB-GFP reporter, PAF-induced, GFP fluorescence overnight;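 active = at least 50% inhibition at 5 µM, scaled per plate between neutral and stimulator controls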;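 note: PAF is a Pseudomonas aeruginosa culture filtrate used as stimulus; plate controls were PAF-stimulated DMSO wells for no effect and unstimulated DMSO wells for full effect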
HIF-2a inh – HIF-2a inhibition; 360,000 compounds, 0.72% hits; inhibition, % at 18.8 µM; 786-0 RCC cells HIF-2a reporter, luciferase luminescence, overnight;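 active = inhibition of the luminescence signal of 40% or more relative to plate controls, in a single-dose primary screen at 18.75 µM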
The depositor's hits bear a star; ? = inconclusive; / = not tested or not shown.

SMILES | KKLEB cytotox | TRPM1 prom inh | ABHD5 PLIN5 PPI | Peg3 prom inh | CF NFkB block | HIF-2a inh
O=C1c2ccccc2-c2nnc(-c3ccc(F)cc3)cc21 | -16 | 6 | -1 | -11 | -10 | -141
O=C1/C(=C/c2ccccc2Cl)SC(=S)N1CCC(=O)N1CCCCC1CCO (stereo unspecified) | -5 | 9 | 7 | 55* | -6 | 20
CCc1noc(C)c1C(=O)NCCc1ccccc1 | -19 | -45 | 5 | -161 | 24 | -150
COc1ccc(/C=N/n2cnc3c([nH]c4ccc(C)cc43)c2=O)cc1CN1CCCC1 | -3 | 83* | 4 | 77* | -8 | 13
O=S(=O)(Nc1ccc(Br)cc1)c1cccc2nonc12 | -17 | -2 | 2 | 19 | -5 | 19
Cc1ccc(CNC(=O)c2cccc3c2C(=O)c2ccc(N4CCCCC4)cc2S3(=O)=O)cc1 | -6 | / | 11 | -55 | -12 | -83
COc1ccccc1Nc1nc(NCC(C)C)nc(N)c1[N+](=O)[O-] | -14 | -10 | -3 | 45 | 55* | 26
CC1=NN(c2ccc(Cl)cc2)C(=O)C1C(c1ccccc1O)c1c(C)[nH]n(-c2ccc(Cl)cc2)c1=O (stereo unspecified) | -50* | 17 | -7 | 11 | 65* | 12
CCOc1cc2[nH]c(=O)n(Cc3ccc(C(=O)NCCCN4CCC(C)CC4)cc3)c(=O)c2cc1OCC | -3 | -11 | 4 | 82* | -11 | 17
Cc1cc(C)c2cccc(N)c2n1 | 0 | -3 | 4 | 10 | -4 | 15
COc1cc(/C=N/NC(=S)Nc2cccc(C(=O)O)c2)ccc1O | -6 | 40 | 3 | 12 | -3 | 43*
Cc1ccccc1NC(=O)Nc1nc(C(N)c2ccccc2)cs1 (stereo unspecified) | 1 | / | -2 | 4 | 4 | -18
NCc1ccc(S(N)(=O)=O)cc1 | -51* | 6 | 6 | 8 | 4 | 2
CCOC(=O)COc1ccccc1/C=C\[N+](=O)[O-] | -29 | 97* | 62* | 110* | 81* | 92*
CC(=O)NCCc1nc2ccccc2n1CCc1ccccc1 | 14 | -7 | 5 | -6 | 8 | 9
OC(CNCCC(c1ccccc1)c1ccccc1)COc1ccccc1 (stereo unspecified) | -11 | 5 | 4 | 60* | 7 | 13
COc1ccc(NC(=O)Nc2nc(C(N)CC(C)C)cs2)cc1 (stereo unspecified) | 10 | / | 2 | 11 | 2 | 15
Clc1ccc(-c2nnc(-c3ccccc3)c(N3CCSCC3)n2)cc1 | -15 | -23 | -9 | -5 | 6 | -33
CN(C(=O)COc1ncnc2sccc12)c1ccccc1 | -3 | -9 | 0 | 6 | -10 | 3
C/C(=N\NC(=O)c1cc(C)oc1C)c1ccc2ccccc2c1 | -2 | -24 | -16 | -40 | -6 | -40
Cc1ccsc1C(=O)OCC(=O)NC1CCCCC1C (stereo unspecified) | 13 | -25 | 1 | -33 | 10 | -9
CC1CCCN(C(=O)CN2C(=O)NC(C)(c3ccc4ccccc4c3)C2=O)C1 (stereo unspecified) | -9 | -3 | -1 | -4 | 15 | -1
CCOc1cc(/C=C2/C(=O)ON=C2C)ccc1OCc1ccccc1F | 19 | 40 | 8 | 97* | -42 | 17
C/C(=N\NC(=O)C1(C)CC1(Br)Br)c1cccc(NC(=O)c2ccc(C)o2)c1 (stereo unspecified) | 0 | 6 | 4 | 62* | 7 | -60
COc1ccc(C2NCCc3c2[nH]c2ccccc32)cc1CSc1nc2ccccc2s1 (stereo unspecified) | -23 | -3 | 17 | 92* | 16 | -18
CC(C)NC(=O)N(C)C[C@H]1OCCCC[C@H](C)Oc2ccc(NS(=O)(=O)c3ccccc3)cc2C(=O)N([C@H](C)CO)C[C@H]1C | -11 | / | -6 | -2 | 4 | 7
Cc1ccc(C(=O)Nn2cnnc2)cc1 | 5 | -7 | 8 | 1 | -7 | 14
CC[C@@]1(c2ccccc2OC)ON(c2ccccc2C(F)(F)F)C1=O | 4 | 52 | -4 | 81* | 59* | 14
